# According to PubChem BioAssay (EPA / NIEHS):
# Several values for one entry are separate records, joined by “and”; a condition that tells them apart may be missing. Equal entries are not always repeated. Records with an inconclusive call do not appear. Some structures have more than one record in an assay (separate samples or runs), and their calls can disagree. Activity calls are given as the source filed them. How the source made its calls, unless noted: active means hit-call score of the fitted dose curve at least 0.9, where 1 is the maximum; inactive means score below 0.9.
# Columns and labels:
# [1] = BSK_SAg_Proliferation: Cell Proliferation Assessment in the BioMAP Diversity Plus: SAg Assay (AID 2283095); settings: primary human HUVEC with PBMC;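 further: relative cell number as total protein by SRB absorbance in sub-confluent culture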
# Summary of the method: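 Human umbilical vein endothelial cells co-cultured with peripheral blood mononuclear cells; total protein measured by sulforhodamine B staining (0.1% SRB after 10% TCA fixation), absorbance at 560 nm, at 96 h. Bidirectional fit against DMSO baseline.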
# [2] = BSK_SAg_SRB: Viability Assessment in the BioMAP Diversity Plus: SAg Assay (AID 2283096); settings: primary human HUVEC with PBMC;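 further: cells read one day after compound addition; hits may be either gain or loss of signal compared with DMSO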
# Summary of the method: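 Human umbilical vein endothelial cells co-cultured with PBMC, read 24 h after compound dosing. Total protein measured by sulforhodamine B staining (0.1% SRB after 10% TCA fixation, absorbance 560 nm); bidirectional fit versus DMSO baseline.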
# [3] = target: Cytochrome P450 2C18 (Homo sapiens) (UniProt P33260); experiment: NVS_ADME_hCYP2C18: NovaScreen (NVS) CYP450-related Enzyme Activity (ADME) Assay for human CYP2C18 (AID 2283103)
# Chain of Cytochrome P450 2C18 (Homo sapiens) (P33260 whole entry, looked up): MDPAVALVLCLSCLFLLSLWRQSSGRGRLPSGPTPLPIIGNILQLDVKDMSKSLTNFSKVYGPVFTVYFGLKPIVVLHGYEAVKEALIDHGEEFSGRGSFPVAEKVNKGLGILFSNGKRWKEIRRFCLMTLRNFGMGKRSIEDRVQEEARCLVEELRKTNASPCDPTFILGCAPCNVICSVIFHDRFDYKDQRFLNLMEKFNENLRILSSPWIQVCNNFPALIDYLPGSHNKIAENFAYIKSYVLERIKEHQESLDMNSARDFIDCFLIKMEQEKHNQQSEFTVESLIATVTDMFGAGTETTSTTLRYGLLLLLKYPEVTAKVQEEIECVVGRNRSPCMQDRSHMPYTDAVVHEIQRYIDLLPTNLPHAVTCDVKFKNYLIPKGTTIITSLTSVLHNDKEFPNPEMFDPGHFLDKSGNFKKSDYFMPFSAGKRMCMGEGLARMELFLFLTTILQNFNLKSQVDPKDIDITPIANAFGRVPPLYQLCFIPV
# Experimental: (§1) NVS_ADME_hCYP2C18 is a biochemical, single-readout assay that uses extracted gene-proteins in a cell-free assay. Measurements were taken 0.5 hour after chemical dosing in a 96-well plate.NVS_ADME_hCYP2C18 is one of one assay component(s) measured or calculated from the NVS_ADME_hCYP2C18 assay. It is designed to make measurements of enzyme activity, a form of enzyme reporter, as detected with fluorescence intensity signals by Fluorescence technology.Data from the assay component NVS_ADME_hCYP2C18 was analyzed into 1 assay endpoint. This assay endpoint, NVS_ADME_hCYP2C18, was analyzed in the positive analysis fitting direction relative to Acetonitrile as the negative control and baseline of activity. Using a type of enzyme reporter, loss-of-signal activity can be used to understand changes in the enzymatic activity as they relate to the gene CYP2C18. Furthermore, this assay endpoint can be referred to as a primary readout, because this assay has produced multiple assay endpoints where this one serves a enzymatic activity function. To generalize the intended target to other relatable targets, this assay endpoint is annotated to the cyp intended target family, where the subfamily is xenobiotic metabolism. […]
# [4] = target: human CYP2D6, CYP2D6 (gene 1565) (UniProt P10635); experiment: NVS_ADME_hCYP2D6: NovaScreen (NVS) CYP450-related Enzyme Activity (ADME) Assay for human CYP2D6 (AID 2283107; active means hit-call score of the fitted dose curve at least 0.9, where 1 is the maximum)
# Chain of human CYP2D6, CYP2D6 (gene 1565) (P10635 whole entry, looked up): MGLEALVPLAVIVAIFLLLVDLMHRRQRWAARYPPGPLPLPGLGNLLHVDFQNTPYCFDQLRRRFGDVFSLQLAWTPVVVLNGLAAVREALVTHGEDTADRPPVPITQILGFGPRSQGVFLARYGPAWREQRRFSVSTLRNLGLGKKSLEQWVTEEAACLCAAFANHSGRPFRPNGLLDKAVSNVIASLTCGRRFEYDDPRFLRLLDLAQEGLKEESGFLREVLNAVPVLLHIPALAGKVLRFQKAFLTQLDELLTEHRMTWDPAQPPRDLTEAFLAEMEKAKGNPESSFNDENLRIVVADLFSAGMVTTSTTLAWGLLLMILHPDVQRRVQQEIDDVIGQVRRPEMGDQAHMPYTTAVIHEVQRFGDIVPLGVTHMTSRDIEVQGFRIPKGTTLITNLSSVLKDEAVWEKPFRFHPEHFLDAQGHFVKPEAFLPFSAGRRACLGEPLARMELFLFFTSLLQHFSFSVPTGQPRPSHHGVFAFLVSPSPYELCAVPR
# Summary of the method: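 Cell-free assay using recombinant enzyme expressed in insect cells, with fluorescence-intensity readout of enzyme activity 1 hour after chemical dosing. Loss of signal versus acetonitrile negative control indicates inhibition. Primary screen ran in duplicate at 10 uM; actives were retested in concentration series.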
# [5] = target: human CYP2C9, CYP2C9 (gene 1559) (UniProt P11712); experiment: NVS_ADME_hCYP2C9: NovaScreen (NVS) CYP450-related Enzyme Activity (ADME) Assay for human CYP2C9 (AID 2283108; active means hit-call score of the fitted dose curve at least 0.9, where 1 is the maximum)
# Chain of human CYP2C9, CYP2C9 (gene 1559) (P11712 whole entry, looked up): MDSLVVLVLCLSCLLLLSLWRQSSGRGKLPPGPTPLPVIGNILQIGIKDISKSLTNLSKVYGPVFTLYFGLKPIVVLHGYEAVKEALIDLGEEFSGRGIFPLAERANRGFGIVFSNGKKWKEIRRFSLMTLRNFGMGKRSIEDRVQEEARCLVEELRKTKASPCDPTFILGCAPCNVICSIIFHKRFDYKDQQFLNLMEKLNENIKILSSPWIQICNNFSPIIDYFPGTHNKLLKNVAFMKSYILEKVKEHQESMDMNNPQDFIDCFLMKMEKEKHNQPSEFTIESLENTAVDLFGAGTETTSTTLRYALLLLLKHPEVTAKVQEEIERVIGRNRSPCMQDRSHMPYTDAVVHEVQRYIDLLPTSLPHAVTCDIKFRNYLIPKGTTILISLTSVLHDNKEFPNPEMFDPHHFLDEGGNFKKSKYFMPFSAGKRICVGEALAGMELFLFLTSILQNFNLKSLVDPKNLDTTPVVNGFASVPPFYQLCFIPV
# Experimental: as §1, with “NVS_ADME_hCYP2C9” for “NVS_ADME_hCYP2C18”, “gene-proteins from SF9” for “gene-proteins”, “0.75” for “0.5”, “plate.NVS_ADME_hCYP2C9” for “plate.NVS_ADME_hCYP2C18”, “NVS_ADME_hCYP2C9,” for “NVS_ADME_hCYP2C18,”, “CYP2C9.” for “CYP2C18.”
# [6] = target: human CYP4F12, CYP4F12 (gene 66002) (UniProt Q9HCS2); experiment: NVS_ADME_hCYP4F12: NovaScreen (NVS) CYP450-related Enzyme Activity (ADME) Assay for human CYP4F12 (AID 2283111; active means hit-call score of the fitted dose curve at least 0.9, where 1 is the maximum)
# Chain of human CYP4F12, CYP4F12 (gene 66002) (Q9HCS2 whole entry, looked up): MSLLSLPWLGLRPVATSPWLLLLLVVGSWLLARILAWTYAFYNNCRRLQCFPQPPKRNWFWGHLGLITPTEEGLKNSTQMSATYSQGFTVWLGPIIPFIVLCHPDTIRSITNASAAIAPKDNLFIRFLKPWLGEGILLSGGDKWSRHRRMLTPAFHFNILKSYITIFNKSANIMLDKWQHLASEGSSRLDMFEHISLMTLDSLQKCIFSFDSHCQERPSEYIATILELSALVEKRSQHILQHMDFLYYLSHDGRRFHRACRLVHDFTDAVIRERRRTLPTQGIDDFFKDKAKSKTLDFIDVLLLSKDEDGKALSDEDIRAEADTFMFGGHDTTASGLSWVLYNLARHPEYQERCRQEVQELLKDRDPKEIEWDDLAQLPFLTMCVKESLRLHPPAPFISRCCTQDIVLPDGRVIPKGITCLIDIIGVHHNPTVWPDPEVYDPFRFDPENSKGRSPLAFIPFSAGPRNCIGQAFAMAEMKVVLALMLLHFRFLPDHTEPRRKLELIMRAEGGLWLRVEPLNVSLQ
# Summary of the method: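 Cell-free fluorescence assay of recombinant human CYP4F12 activity on a specific substrate, read 0.5 h after dosing. Primary screen in duplicate at 10 uM, then concentration series for actives; loss of signal fitted against acetonitrile negative control.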
# [7] = target: human CYP1A2, CYP1A2 (gene 1544) (UniProt P05177); experiment: NVS_ADME_hCYP1A2: NovaScreen (NVS) CYP450-related Enzyme Activity (ADME) Assay for human CYP1A2 (AID 2283102; active means hit-call score of the fitted dose curve at least 0.9, where 1 is the maximum;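 further: potency for inhibition since loss of fluorescence marks reduced CYP1A2 activity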)
# Chain of human CYP1A2, CYP1A2 (gene 1544) (P05177 whole entry, looked up): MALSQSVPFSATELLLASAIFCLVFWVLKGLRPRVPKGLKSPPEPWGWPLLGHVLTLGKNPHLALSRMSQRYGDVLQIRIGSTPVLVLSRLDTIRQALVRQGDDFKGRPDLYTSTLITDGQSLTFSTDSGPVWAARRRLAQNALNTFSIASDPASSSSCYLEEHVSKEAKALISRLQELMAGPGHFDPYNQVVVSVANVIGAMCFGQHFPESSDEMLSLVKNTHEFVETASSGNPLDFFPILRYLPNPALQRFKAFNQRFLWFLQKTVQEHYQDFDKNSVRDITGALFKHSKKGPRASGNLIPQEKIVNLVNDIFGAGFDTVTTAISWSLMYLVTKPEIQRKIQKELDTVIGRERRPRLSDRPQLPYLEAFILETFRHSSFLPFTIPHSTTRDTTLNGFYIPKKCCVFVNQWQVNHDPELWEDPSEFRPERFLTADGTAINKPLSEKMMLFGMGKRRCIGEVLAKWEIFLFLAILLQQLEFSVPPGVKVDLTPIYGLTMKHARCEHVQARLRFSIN
# Summary of the method: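 Cell-free recombinant human CYP1A2 expressed in insect cells, with fluorogenic substrate; fluorescence intensity read 0.5 h after dosing. Loss of signal relative to acetonitrile baseline scored. Primary screen in duplicate at 10 uM; actives retested in concentration series.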
smiles,measurement,setting,value
O=C(Cc1ccccc1)OCCc1ccccc1,outcome,[1],inactive
same,outcome,[2],inactive
COCC(=O)N(c1c(C)cccc1C)[C@H](C)C(=O)OC,outcome,[1],inactive
same,outcome,[2],inactive
CC(C)(C)c1cc([N+](=O)[O-])cc(C(C)(C)C)c1O,outcome,[1],inactive
same,AC50,[2],0.215 µM (active)
O=C(O)COc1cc(Cl)c(Cl)cc1Cl,outcome,[1],inactive
same,outcome,[2],inactive
c1ccc2sc(SNC3CCCCC3)nc2c1,AC50,[1],29.2 µM (active)
same,outcome,[2],inactive
OCCCCO,AC50,[1],0.61 µM (active)
same,outcome,[1],inactive
same,outcome,[2],inactive
CCOP(=O)(OCC)SCCSCC,outcome,[1],inactive
same,outcome,[2],inactive
O=C(CCl)NCO,outcome,[1],inactive
same,outcome,[2],inactive
CC(C)N(C(=O)CCl)c1ccccc1,AC50,[1],3.59 µM (active)
same,AC50,[2],33.8 µM (active)
O=[N+]([O-])c1ccc(Nc2ccccc2)cc1,outcome,[1],inactive
same,outcome,[2],inactive
CCCCCCCCCCCCc1cccc(S(=O)(=O)O)c1,outcome,[1],inactive
same,outcome,[2],inactive
CCCCCCCCCCCCN(C)C,outcome,[1],inactive
same,outcome,[2],inactive
CCOC(=O)C(SP(=S)(OC)OC)c1ccccc1 (stereo not given),AC50,[1],35.3 µM (active)
same,outcome,[2],inactive
Cc1c([N+](=O)[O-])c(C)c([N+](=O)[O-])c(C(C)(C)C)c1[N+](=O)[O-],AC50,[1],6.82 µM (active)
same,outcome,[2],inactive
O=S(=O)(C(Cl)(Cl)Cl)C(Cl)(Cl)Cl,AC50,[1],0.798 µM (active)
same,AC50,[2],3.74 µM (active)
Cc1cc(C)cc(C)c1,outcome,[1],inactive
same,outcome,[2],inactive
O=S(=O)(c1ccc(Cl)cc1)c1cc(Cl)c(Cl)cc1Cl,AC50,[1],10.8 µM (active)
same,outcome,[2],inactive
C[C@]12CC[C@@H](O)C[C@@H]1CC[C@@H]1[C@@H]2CC[C@]2(C)C(=O)CC[C@@H]12,outcome,[1],inactive
same,outcome,[2],inactive
CCOC(=O)CC(=O)CCl,AC50,[1],16.2 µM (active)
same,outcome,[2],inactive
CCOP(=S)(OCC)OP(=S)(OCC)OCC,AC50,[1],20 µM (active)
same,outcome,[2],inactive
CCN(CC)C(=O)C(Cl)=C(C)OP(=O)(OC)OC,outcome,[1],inactive
same,outcome,[2],inactive
Oc1cccc(-c2ccccc2)c1,AC50,[1],20 µM (active)
same,AC50,[2],20 µM (active)
CC(C)(COCC1CO1)COCC1CO1 (stereo not given),AC50,[1],36.7 µM (active)
same,outcome,[2],inactive
OC(Cc1ccccc1Cl)(Cn1[nH]cnc1=S)C1(Cl)CC1 (stereo not given),AC50,[1],20 µM (active)
same,outcome,[2],inactive
Clc1cccc(Cl)c1Cl,outcome,[1],inactive
same,outcome,[2],inactive
C=CC(Cl)CCl (stereo not given),outcome,[1],inactive
same,outcome,[2],inactive
Cc1ccccc1OP(=O)(Oc1ccccc1)Oc1ccccc1,outcome,[1],inactive
same,AC50,[2],31.6 µM (active)
Cc1cc(Cl)ccc1OC(C)C(=O)O (stereo not given),outcome,[1],inactive
same,outcome,[2],inactive
CCCCN(CCCC)C(=S)[S-].CCCCN(CCCC)C(=S)[S-].[Ni+2],outcome,[1],inactive
same,outcome,[2],inactive
OC(Cc1ccccc1Cl)(Cn1cncn1)C1(Cl)CC1 (stereo not given),outcome,[1],inactive
same,outcome,[2],inactive
CCOP(=S)(OCC)SCS(=O)(=O)C(C)(C)C,outcome,[1],inactive
same,outcome,[2],inactive
Cc1cccc(OP(=O)(Oc2cccc(C)c2)Oc2cccc(C)c2)c1,outcome,[1],inactive
same,outcome,[2],inactive
Cc1ccc(OP(=O)(Oc2ccc(C)cc2C)Oc2ccc(C)cc2C)c(C)c1,AC50,[1],12.9 µM (active)
same,AC50,[2],20 µM (active)
CCCCOC(=O)COC(=O)c1ccccc1C(=O)OCCCC,outcome,[1],inactive
same,outcome,[2],inactive
Oc1c(Cl)cc(Cl)cc1Cl,outcome,[1],inactive
same,outcome,[2],inactive
CC(C=O)Cc1ccc2c(c1)OCO2 (stereo not given),outcome,[1],inactive
same,outcome,[2],inactive
CCOP(=O)(OCC)OC(=CCl)c1ccc(Cl)cc1Cl,outcome,[1],inactive
same,outcome,[2],inactive
NC(=O)CCl,outcome,[1],inactive
same,outcome,[2],inactive
CC1(C)[C@H](C(=O)O[C@H](C#N)c2cccc(Oc3ccccc3)c2)[C@@H]1/C=C(\Cl)C(F)(F)F,AC50,[1],17.1 µM (active) and 3.97 µM (active)
same,outcome,[2],inactive
same,AC50,[3],951 nM (active)
OCCN(CCO)CCO,outcome,[1],inactive
same,outcome,[2],inactive
[Cl][Sn]([c]1ccccc1)([c]1ccccc1)[c]1ccccc1,AC50,[1],0.0609 µM (active)
same,AC50,[2],0.337 µM (active)
same,AC50,[4],997 nM (active)
c1ccc(-c2cccc(-c3ccccc3)c2)cc1,AC50,[1],29.2 µM (active)
same,AC50,[2],27.5 µM (active)
Oc1c(Br)cc(Br)cc1Br,AC50,[1],20 µM (active)
same,AC50,[2],31.7 µM (active)
Oc1ccc(Cc2ccc(O)cc2)cc1,outcome,[1],inactive
same,outcome,[2],inactive
same,AC50,[5],321 nM (active)
COc1ccccc1N,outcome,[1],inactive
same,outcome,[2],inactive
Oc1cc(Cl)c(Cl)cc1Cl,AC50,[1],30.6 µM (active)
same,AC50,[2],27.6 µM (active)
same,AC50,[6],605 nM (active)
C#CCOC(=O)/C=C(C)/C=C/CC(C)CCCC(C)C (stereo not given),outcome,[1],inactive
same,outcome,[2],inactive
N#CCCC(Br)(C#N)CBr (stereo not given),AC50,[1],1.12 µM (active)
same,AC50,[2],11.5 µM (active)
same,AC50,[4],3080 nM (active)
CN(C)C(=S)S,AC50,[1],0.488 µM (active)
same,outcome,[2],inactive
same,AC50,[7],5.64 µM (active)
